According to PubChem BioAssay:
Calls of active or inactive are those of the source.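 How the source made its calls, unless noted: active means fluorescence slope after compound addition differing from the mean of all screened samples at 99.7% confidence, in either direction; inactive means the rest.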

Tests used:
[1] = inhibitors of TNFa-induced NFkB p65 translocation, primary screen, imaging, HUVEC, MLSMR starter and 10KST1 sets (AID 438;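 active means inhibition above 20% together with a positive visual image hit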;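 further: compound added about 3h40 before a 20 min TNFalpha stimulation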;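 on inhibition: signal is the nuclear over cytoplasmic p65 intensity ratio per well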); details: HUVEC TNFa-induced p65 nuclear translocation; cell count: measured here: nuclei count (cytotoxicity indicator), at 2.08 µM; inhibition: at 2 µM, stronger effect = higher value, 0% TNFa-plus-vehicle, 100% no-TNFa wells
[2] = reduction of polyQ htt aggregates in cells – imaging, exon1htt(103Q)mCFP cells, high-content imaging, primary screen (AID 483;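 active means visual image review flags a hit and inhibition of aggregation exceeds 20%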;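 further: compound exposure lasted 3 days before fixation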;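 on nuclei count: percent of the per-plate median nuclei count of sample wells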); details: exon1htt(103Q)mCFP cell line, aggregate imaging, at 2 µM; inhibition of aggregation: stronger effect = higher value; nuclei count: measured here: cell count, toxicity
[3] = endothelial E-selectin expression blockers – imaging, HUVEC, immunofluorescence, MLSMR starter and 10KST1 sets, primary screen (AID 487;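 active means visually confirmed hit in the image check and inhibition above 20%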;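 on inhibition: signal is fraction of cell area covered by stained E-selectin grains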;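 on nuclei count: 100% = median nuclei count of all wells on the same plate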); details: HUVEC TNFalpha-induced E-selectin immunofluorescence imaging, at 2 µM; inhibition: stronger effect = higher value; nuclei count: measured here: cell number, toxicity
[4] = molecular target: Voltage-gated potassium channel subunit beta-2 (Rattus norvegicus) (UniProt P62483); test: inhibitors of rat Kvbeta2 reductase activity – biochemical, NADPH fluorescence, primary screen (AID 622;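 active means fluorescence slope higher than the sample average by over 3 SD, cut at about -0.22 in these data, passing the limit was not always enough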;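 further: slope of raw intensity against log time taken from 70 to 1610 s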); details: recombinant KvBeta, 4-cyanobenzaldehyde reduction, at 10 µM, stronger effect = higher value
[5] = molecular target: Voltage-gated potassium channel subunit beta-2 (Rattus norvegicus) (UniProt P62483); test: enhancers of rat Kvbeta2 NADPH turnover – biochemical, NADPH fluorescence, primary screen (AID 623;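 active means NADPH fluorescence slope more negative than the mean of all samples by about 3 SD, 99.7% confidence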;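 further: fluorescence intensity change per second fitted from 20 to 320 s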); details: Recombinant KvBeta, NADPH fluorescence decrease slope, 10 min; at 10 µM; stronger effect = lower value
[6] = molecular target: Alpha-2C adrenergic receptor (Homo sapiens) (UniProt P18825); test: compounds altering alpha2C-coupled GIRK flux – cell-based, HEK293 alpha2C/GIRK1/2, thallium flux, primary screen (AID 624); details: thallium flux BTC fluorescence, at 10 µM, actives lie on both sides;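 further: slope of fluorescence ratio to pre-addition baseline per second over 15 to 24 s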
[7] = blockers of RIG-like receptor reporter activation – cell-based, Sendai virus stimulus, luciferase, 10K MLSCN set, TLR/RLR signaling modifier project, primary screen (AID 602276;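 active means inhibition at or above 50% at 10 µM; inactive means inhibition below 50%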;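 further: firefly luciferase from ISG56 promoter only with Renilla not read in this screen; 0% = Sendai virus plus DMSO and 100% = medium plus DMSO without virus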); details: HEK293 RL24 IRF3 luciferase reporter, at 10 µM, stronger effect = higher value
[8] = TLR3 IRF3 reporter activation blockers – cell-based, poly I:C stimulus, luciferase, 10K MLSCN set, primary screen (AID 602277;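 active means inhibition of the reporter signal at or above 50%; inactive means inhibition below 50%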); details: HEK293-TLR3 RL24 IRF3 luciferase reporter, at 10 µM, stronger effect = higher value

Voltage-gated potassium channel subunit beta-2 (Rattus norvegicus), sequence (P62483 whole entry, looked up): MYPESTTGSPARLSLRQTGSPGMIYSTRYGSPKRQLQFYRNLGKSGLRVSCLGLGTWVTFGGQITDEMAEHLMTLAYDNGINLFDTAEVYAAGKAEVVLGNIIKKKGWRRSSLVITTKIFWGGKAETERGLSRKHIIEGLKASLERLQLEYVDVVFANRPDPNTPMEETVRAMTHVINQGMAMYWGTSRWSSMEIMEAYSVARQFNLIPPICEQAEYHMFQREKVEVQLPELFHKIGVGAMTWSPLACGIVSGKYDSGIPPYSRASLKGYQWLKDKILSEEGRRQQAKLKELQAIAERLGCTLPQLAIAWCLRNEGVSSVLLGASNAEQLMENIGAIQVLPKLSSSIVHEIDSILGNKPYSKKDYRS
Alpha-2C adrenergic receptor (Homo sapiens), sequence (P18825 whole entry, looked up): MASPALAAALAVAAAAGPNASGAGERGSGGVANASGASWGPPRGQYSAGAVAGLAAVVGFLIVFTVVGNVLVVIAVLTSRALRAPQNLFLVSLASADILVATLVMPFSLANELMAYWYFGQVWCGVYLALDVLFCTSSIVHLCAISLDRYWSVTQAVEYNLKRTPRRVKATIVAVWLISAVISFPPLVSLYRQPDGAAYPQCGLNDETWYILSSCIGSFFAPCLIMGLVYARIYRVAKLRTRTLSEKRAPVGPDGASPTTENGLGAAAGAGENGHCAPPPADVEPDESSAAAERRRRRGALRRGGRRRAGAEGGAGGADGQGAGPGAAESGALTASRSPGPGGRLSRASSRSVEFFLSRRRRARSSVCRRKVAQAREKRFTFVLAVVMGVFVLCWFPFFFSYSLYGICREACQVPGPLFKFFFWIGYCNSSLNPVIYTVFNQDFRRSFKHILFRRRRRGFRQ

SMILES | cell count [1] | inhibition [1] | inhibition of aggregation [2] | nuclei count [2] [%] | inhibition [3] | nuclei count [3] [%] | fluorescence slope [4] | NADPH fluorescence slope [5] | slope [6] | inhibition [7] | inhibition [8]
CCCCNC(=O)OCCNC(=O)NC | 314 | 2.9% (inactive) | -7.8% (inactive) | 100 | -62.2% (inactive) | 107 | -0.317 (inactive) | -2.2e-05 (inactive) | 0.00519 (inactive) | 7.22% (inactive) | 2.44% (inactive)
Cn1c(=O)c2c(nc(NCCCO)n2C/C=C/c2ccccc2)n(C)c1=O | 401 | -1.8% (inactive) | 1.8% (inactive) | 112 | -45.2% (inactive) | 153 | -0.336 (inactive) | 9.8e-06 (inactive) | 0.004 (inactive) | 22.3% (inactive) | 34.2% (inactive)
O=S(=O)(c1cccs1)N1CCN(Cc2nc3ccccc3s2)CC1 | 283 | 3.3% (inactive) | -5.8% (inactive) | 99.8 | 1% (inactive) | 90.9 | -0.556 (inactive) | 3e-05 (inactive) | 0.00461 (inactive) | -3.64% (inactive) | -4.76% (inactive)
CCOC(=O)C(C)(C)Sc1nc2c(cnn2-c2ccc(Cl)cc2)c(=O)[nH]1 | 623 | -5.2% (inactive) | -10.2% (inactive) | 119 | -27.2% (inactive) | 102 | -0.59 (inactive) | -5e-05 (inactive) | 0.00733 (inactive) | 9.09% (inactive) | 16.7% (inactive)
CCOC(=O)c1sc(=NC(=O)c2ccc(OC)c(OC)c2)n(C)c1C | 642 | 10.1% (inactive) | 3.7% (inactive) | 93.8 | 47.2% (inactive) | 75.6 | -0.583 (inactive) | -2.7e-05 (inactive) | 0.00657 (inactive) | -16.4% (inactive) | -82.7% (inactive)
Cc1ccc(CCNC(=O)C2CCC(=O)N2C2CCCC2)cc1 (stereo not drawn) | 703 | -1.3% (inactive) | 6.9% (inactive) | 97.5 | 16.9% (inactive) | 97.7 | -0.493 (inactive) | -4.7e-05 (inactive) | 0.0072 (inactive) | 1.44% (inactive) | 10.9% (inactive)
O=C(CSc1nccn1-c1cccc(Cl)c1)NC1CCCC1 | 256 | -9.5% (inactive) | -1.4% (inactive) | 95.8 | 39.3% (inactive) | 95.5 | -0.618 (inactive) | 3e-05 (inactive) | 0.00565 (inactive) | 14.4% (inactive) | 29.2% (inactive)
Cn1c(=O)c2c(nc(Br)n2CCSc2nnnn2-c2ccccc2)n(C)c1=O | 294 | -3.4% (inactive) | 19% (inactive) | 94.6 | -7.6% (inactive) | 74.1 | -0.36 (inactive) | -4.2e-05 (inactive) | 0.00509 (inactive) | 1.27% (inactive) | 1.27% (inactive)
c1ccc(CSc2nnc(-c3cccs3)n2Cc2ccco2)cc1 | 601 | -13.3% (inactive) | -3.7% (inactive) | 102 | 51.5% (inactive) | 102 | -0.488 (inactive) | 3.8e-06 (inactive) | 0.00593 (inactive) | -8.26% (inactive) | -9.64% (inactive)
Cc1cc(C)c(S(=O)(=O)Nc2cccnc2)c(C)c1 | 610 | -4.7% (inactive) | -11.3% (inactive) | 119 | -20.4% (inactive) | 113 | -0.614 (inactive) | -5.3e-05 (inactive) | 0.00327 (inactive) | 17.2% (inactive) | 15.7% (inactive)
O=C(NCCC1=CCCCC1)C1CCN(C(=O)Nc2ccccc2)CC1 | 206 | -6.2% (inactive) | -13.3% (inactive) | 92.3 | 5.2% (inactive) | 84.8 | -0.439 (inactive) | -5.1e-05 (inactive) | 0.00392 (inactive) | 2.99% (inactive) | 21.5% (inactive)
O=C(NC1CCN(Cc2nnnn2CCc2ccccc2)CC1)c1ccccc1F | 744 | 0% (inactive) | -8.8% (inactive) | 99.7 | -44.2% (inactive) | 116 | -0.295 (inactive) | -3.3e-06 (inactive) | 0.00487 (inactive) | 11.5% (inactive) | 27.2% (inactive)
Cc1cc(C)n2nc(S(=O)(=O)N(C)c3ccccc3)nc2n1 | 679 | -2.6% (inactive) | 16.2% (inactive) | 102 | -66.9% (inactive) | 114 | -0.568 (inactive) | -5.7e-05 (inactive) | 0.00717 (inactive) | 7.86% (inactive) | 34.2% (inactive)
O=C(CCS(=O)(=O)c1cccc2nsnc12)NCc1ccccc1 | 718 | 3.1% (inactive) | -14.8% (inactive) | 93.6 | -24.5% (inactive) | 114 | -0.567 (inactive) | 3.6e-05 (inactive) | 0.00505 (inactive) | -2.94% (inactive) | 5.74% (inactive)
CCN(CC)CCn1c(OC)cc(=O)[nH]c1=O | 411 | 5.3% (inactive) | -27.5% (inactive) | 108 | -137% (inactive) | 114 | -0.503 (inactive) | 1.6e-06 (inactive) | 0.00433 (inactive) | 10.7% (inactive) | 18.4% (inactive)
CCOC(=O)N1CCN(C(=O)c2ccc3c(SCC(=O)O)c4c(nc3c2)CCCC4)CC1 | 819 | -5.2% (inactive) | 14.8% (inactive) | 100 | -74.3% (inactive) | 137 | -0.542 (inactive) | 7.3e-06 (inactive) | 0.00656 (inactive) | 9.84% (inactive) | 21.6% (inactive)
COc1ccccc1-c1nnc(SCC(=O)NC2CCCCC2)o1 | 490 | -7.8% (inactive) | -6.8% (inactive) | 76 | -86% (inactive) | 104 | -0.56 (inactive) | 5e-05 (inactive) | 0.00636 (inactive) | -1.61% (inactive) | 30.3% (inactive)
COc1ccc(C(=O)Nc2ccccc2C(=O)NCCN2CCOCC2)cc1 | 462 | -2.2% (inactive) | -3.2% (inactive) | 98.2 | -23.5% (inactive) | 103 | -0.429 (inactive) | -1.1e-05 (inactive) | 0.00486 (inactive) | -23.4% (inactive) | -25.1% (inactive)
O=C(CCNS(=O)(=O)c1cccs1)Nc1ccccc1F | 714 | -16.8% (inactive) | -2.2% (inactive) | 102 | -9.8% (inactive) | 109 | -0.3 (inactive) | -6.3e-05 (inactive) | 0.00565 (inactive) | 6.58% (inactive) | 7.01% (inactive)
COC(=O)C1(C)NC(c2cccs2)C2C(=O)N(c3ccccc3F)C(=O)C21 (stereo not drawn) | 334 | 2.8% (inactive) | -16.9% (inactive) | 101 | -24.7% (inactive) | 119 | -0.52 (inactive) | 2.7e-06 (inactive) | 0.00503 (inactive) | -3.44% (inactive) | -0.188% (inactive)
CCOC(=O)CNC(=O)Nc1nnc(-c2ccc(OCC)cc2)o1 | 486 | -30.9% (inactive) | 3.3% (inactive) | 91.3 | -12.6% (inactive) | 103 | -0.591 (inactive) | 2.1e-05 (inactive) | 0.00589 (inactive) | -14.6% (inactive) | -13.9% (inactive)
CN(C)S(=O)(=O)c1cccc(C(=O)Nc2cccnc2)c1 | 294 | 10.1% (inactive) | 0% (inactive) | 103 | -79.6% (inactive) | 128 | -0.407 (inactive) | -5.9e-05 (inactive) | 0.00527 (inactive) | 16.5% (inactive) | 10.8% (inactive)
Cc1cc(C)n2cc(CSc3nnnn3-c3ccc(Cl)cc3)nc2n1 | 446 | 2.4% (inactive) | -22.5% (inactive) | 99.6 | 15.8% (inactive) | 91.8 | -0.517 (inactive) | -3.7e-05 (inactive) | 0.00492 (inactive) | 19.2% (inactive) | 16.6% (inactive)
COc1ccc(C(=O)Nn2c(C3CCC3)nc3ccccc3c2=O)c(OC)c1 | 657 | -10.2% (inactive) | -14% (inactive) | 111 | 14.7% (inactive) | 129 | -0.585 (inactive) | -7.6e-07 (inactive) | 0.00893 (inactive) | -0.704% (inactive) | 5.08% (inactive)
CSc1ccccc1NC(=O)c1cnc2n(c1=O)CCS2 | 695 | -9.6% (inactive) | -2.5% (inactive) | 111 | -2.6% (inactive) | 112 | -0.401 (inactive) | 1e-05 (inactive) | 0.00535 (inactive) | 5.22% (inactive) | -12.4% (inactive)
Cc1cc(NC(=O)CCC(=O)N(c2cccnc2)C(C(=O)NC2CCCC2)c2ccccc2F)no1 (stereo not drawn) | 557 | -9% (inactive) | 11.8% (inactive) | 107 | -19.7% (inactive) | 116 | -0.62 (inactive) | -5.7e-06 (inactive) | 0.00332 (inactive) | -5.41% (inactive) | -11% (inactive)
NC(=O)NC(c1ccccc1)c1ccccc1F (stereo not drawn) | 565 | -4.8% (inactive) | 12.6% (inactive) | 99.1 | 36.7% (inactive) | 88.9 | -0.317 (inactive) | 5.1e-06 (inactive) | 0.00595 (inactive) | 2.53% (inactive) | 25.9% (inactive)
CCN(CC)CCCNC(=O)c1nn(-c2ccc(OC)cc2OC)c(=O)c2ccccc12 | 352 | 5.3% (inactive) | -6.3% (inactive) | 106 | -101% (inactive) | 127 | -0.597 (inactive) | -3.1e-05 (inactive) | 0.00476 (inactive) | -10.6% (inactive) | 7.12% (inactive)
